# Source: PubChem BioAssay (EPA / NIEHS)
# Results filed as inconclusive are left out. More than one record can exist for a structure, and the calls need not agree. Activity calls are given as the source filed them. How the source made its calls, unless noted: active means hit-call score of the fitted dose curve at least 0.9, where 1 is the maximum; inactive means score below 0.9.
# Columns and labels:
# TIMP1, TIMP1 (gene 7076) = assay: LTEA_HepaRG_TIMP1: Life Technologies and Expression Analysis (LTEA) Assay for TIMP1 using HepaRG (AID 2283534); settings: mRNA level, 48 h; actives raise or lower the signal
# Method in brief: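 Bidirectional change in TIMP1 transcript versus 0.5% DMSO, measured by TaqMan qRT-PCR with three housekeeping genes for normalization. HepaRG human liver cells dosed 48 h in duplicate, top concentration 100 uM with half-log dilutions.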
# [1] = read-out: Tumor necrosis factor receptor 1 (TNFRSF1A), TNFRSF1A (gene 7132); assay: LTEA_HepaRG_TNFRSF1A: Life Technologies and Expression Analysis (LTEA) Assay for Tumor necrosis factor receptor 1 (TNFRSF1A) using HepaRG (AID 2283535); settings: mRNA level, 48 h; actives raise or lower the signal
# Method in brief: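 mRNA measured by qRT-PCR (TaqMan, Fluidigm arrays) against ACTB/GAPDH/POLR2A housekeepers after 48 h chemical exposure of HepaRG cells. Top concentration 100 uM, half-log 8-point series, duplicates; vehicle 0.5% DMSO, both fit directions.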
# [2] = read-out: Thyroid Hormone Responsive (THRSP), THRSP (gene 7069); assay: LTEA_HepaRG_THRSP: Life Technologies and Expression Analysis (LTEA) Assay for Thyroid Hormone Responsive (THRSP) using HepaRG (AID 2283536); settings: mRNA level, 48 h; actives raise or lower the signal
# Method in brief: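 THRSP transcript quantified by Fluidigm qRT-PCR against three housekeeping genes after 48 h chemical exposure of HepaRG cells in serum-free induction medium; eight-point half-log series, top 100 uM, 0.5% DMSO vehicle, duplicate wells.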
# [3] = read-out: Cellular tumor antigen p53 (Homo sapiens) (UniProt P04637); assay: LTEA_HepaRG_TP53: Life Technologies and Expression Analysis (LTEA) Assay for Tumor Protein P53 (TP53) using HepaRG (AID 2283537); settings: mRNA level, 48 h; actives raise or lower the signal
# Method in brief: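 Gain or loss of TP53 mRNA signal is scored relative to 0.5% DMSO after 48 h chemical treatment of HepaRG liver cells, tested in duplicate at eight half-log concentrations up to 100 uM.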
# [4] = read-out: UDP glucuronosyltransferase (UGT1A1), UGT1A1 (gene 54658); assay: LTEA_HepaRG_UGT1A1: Life Technologies and Expression Analysis (LTEA) Assay for UDP glucuronosyltransferase (UGT1A1) using HepaRG (AID 2283538); settings: mRNA level, 48 h; actives raise or lower the signal
# Method in brief: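 HepaRG, 48 h chemical exposure (top 100 uM, half-log 8-pt, 0.5% DMSO vehicle), duplicate wells; qRT-PCR (TaqMan, Fluidigm array) for UGT1A1 mRNA, housekeeping-normalized; bidirectional curve fit vs DMSO baseline.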
# [5] = read-out: UDP glucuronosyltransferase (UGT1A6), UGT1A6 (gene 54578); assay: LTEA_HepaRG_UGT1A6: Life Technologies and Expression Analysis (LTEA) Assay for UDP glucuronosyltransferase (UGT1A6) using HepaRG (AID 2283539); settings: mRNA level, 48 h; actives raise or lower the signal
# Method in brief: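 Expression was quantified by TaqMan qRT-PCR on Fluidigm arrays with ACTB/GAPDH/POLR2A normalization and bidirectional fitting against 0.5% DMSO. HepaRG cells (~100,000/well) were treated in duplicate for 48 h at eight half-log concentrations up to 100 uM in serum-free induction medium.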
# [6] = read-out: X-box binding protein 1 (XBP1), XBP1 (gene 7494); assay: LTEA_HepaRG_XBP1: Life Technologies and Expression Analysis (LTEA) Assay for X-box binding protein 1 (XBP1) using HepaRG (AID 2283540); settings: mRNA level, 48 h; actives raise or lower the signal
# Method in brief: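 XBP1 transcript by qRT-PCR (housekeeping-normalized: ACTB, GAPDH, POLR2A) after 48 h chemical treatment of HepaRG cells, 8-point half-log series topping at 100 uM, vehicle 0.5% DMSO. Gain and loss of signal fitted relative to DMSO.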
# [7] = LTEA_HepaRG_LDH_cytotoxicity: Cytotoxicity Assessment in the Life Technologies and Expression Analysis (LTEA) Assay (AID 2283563; active means hit-call score of the fitted dose curve at least 0.9, where 1 is the maximum;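 on AC50: LDH activity released into spent culture medium as a marker of cell death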)
# Method in brief: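 LDH release into culture medium read after 48 h chemical treatment of HepaRG cells. Duplicate wells, eight-point half-log series topping at 100 uM, 0.5% DMSO vehicle and baseline.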
# [8] = TOX21_p53_BLA_p2_viability: Viability Assessment in the Tox21 HCT-116 p53 Agonism Beta-lactamase Assay, Phase 2 (AID 2283591; active means hit-call score of the fitted dose curve at least 0.9, where 1 is the maximum;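 further: compound exposure lasted 16 h at 37 °C; actives lower the ATP signal meaning cytotoxicity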)
# Method in brief: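 Cytotoxicity readout: CellTiter-Glo ATP luminescence, 30 min at room temperature, after the beta-lactamase read. Cells were HCT116 exposed 16 h at 37C to compounds pin-transferred at 217-fold dilution from DMSO stocks.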
# [9] = ATG_XTT_Cytotoxicity: Cytotoxicity Assessment in the Attagene TRANS-FACTORIAL HepG2 Assay (AID 2283584; active means hit-call score of the fitted dose curve at least 0.9, where 1 is the maximum)
# Method in brief: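 Viability endpoint from XTT after 24 h chemical exposure of reporter-transfected human HepG2 liver cells; signal loss fitted relative to DMSO negative control.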
# Cellular tumor antigen p53 (Homo sapiens), sequence (P04637 whole entry, looked up): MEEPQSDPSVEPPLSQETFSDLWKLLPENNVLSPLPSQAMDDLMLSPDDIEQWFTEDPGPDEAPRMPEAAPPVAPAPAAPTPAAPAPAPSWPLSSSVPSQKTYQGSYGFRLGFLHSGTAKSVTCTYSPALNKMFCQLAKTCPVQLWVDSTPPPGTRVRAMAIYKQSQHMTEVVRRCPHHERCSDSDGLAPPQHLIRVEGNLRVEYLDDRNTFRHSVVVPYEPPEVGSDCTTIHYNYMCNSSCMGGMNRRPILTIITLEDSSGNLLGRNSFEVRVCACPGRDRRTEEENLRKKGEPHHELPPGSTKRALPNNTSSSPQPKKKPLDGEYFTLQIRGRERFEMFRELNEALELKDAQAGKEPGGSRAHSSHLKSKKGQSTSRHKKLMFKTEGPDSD
structure (smiles),measurement,setting,value
CCOc1cccc(-n2cc(C(=O)N3CCN(c4cc(C(=O)O)c5ccccc5c4)CC3)nc2-c2ccc(C)cc2)c1,outcome,"TIMP1, TIMP1 (gene 7076)",inactive
same,AC50,[1],80.3 µM (active)
same,AC50,[2],26.3 µM (active)
same,AC50,[3],91.5 µM (active)
same,AC50,[4],75.9 µM (active)
same,AC50,[5],75.1 µM (active)
same,AC50,[6],88.1 µM (active)
same,AC50,[7],36.3 µM (active)
same,AC50,[8],10.6 µM (active)
CN(C)c1ccc(Cc2ccc(N(C)C)cc2)cc1,outcome,"TIMP1, TIMP1 (gene 7076)",inactive
same,outcome,[1],inactive
same,AC50,[2],19.5 µM (active)
same,outcome,[3],inactive
same,AC50,[4],11.5 µM (active)
same,AC50,[5],85.6 µM (active)
same,outcome,[6],inactive
same,outcome,[7],inactive
same,outcome,[8],inactive
CC[C@H](C)C(=O)O[C@H]1C[C@@H](C)C=C2C=C[C@H](C)[C@H](CC[C@@H]3C[C@@H](O)CC(=O)O3)[C@H]21,outcome,"TIMP1, TIMP1 (gene 7076)",inactive
same,outcome,[1],inactive
same,outcome,[3],inactive
same,AC50,[4],0.0554 µM (active)
same,outcome,[5],inactive
same,outcome,[6],inactive
same,outcome,[7],inactive
same,AC50,[8],44.6 µM (active)
same,outcome,[8],inactive
CCCCC(CC)COC(=O)CCCCCCCCC(=O)OCC(CC)CCCC (stereo not drawn),outcome,"TIMP1, TIMP1 (gene 7076)",inactive
same,outcome,[1],inactive
same,outcome,[2],inactive
same,outcome,[3],inactive
same,outcome,[4],inactive
same,outcome,[5],inactive
same,outcome,[6],inactive
same,outcome,[9],inactive
same,outcome,[8],inactive
O=C(O)c1cc(N=Nc2ccc(S(=O)(=O)Nc3ccccn3)cc2)ccc1O,outcome,[1],inactive
same,outcome,[2],inactive
same,outcome,[3],inactive
same,outcome,[4],inactive
same,outcome,[5],inactive
same,outcome,[6],inactive
same,outcome,[7],inactive
same,outcome,[9],inactive
same,outcome,[8],inactive
CC[C@H]1CC[C@H](NCc2cc3c(cc2OC)[C@H]2C[C@H]2C(=O)N3C)[C@H](c2ccccc2)N1,outcome,"TIMP1, TIMP1 (gene 7076)",inactive
same,outcome,[1],inactive
same,AC50,[2],29.3 µM (active)
same,outcome,[3],inactive
same,AC50,[4],19 µM (active)
same,outcome,[5],inactive
same,outcome,[6],inactive
same,outcome,[7],inactive
same,outcome,[8],inactive
CC(=O)c1ccc2c(c1)[C@H](NC(=O)c1ccc(F)cc1)[C@@H](O)C(C)(C)O2,outcome,"TIMP1, TIMP1 (gene 7076)",inactive
same,outcome,[1],inactive
same,outcome,[2],inactive
same,outcome,[3],inactive
same,AC50,[4],22.6 µM (active)
same,outcome,[5],inactive
same,outcome,[6],inactive
same,outcome,[7],inactive
same,outcome,[8],inactive
CCOC(=O)COc1ccc2c(c1)CC(NCC(O)c1cccc(Cl)c1)CC2 (stereo not drawn),outcome,"TIMP1, TIMP1 (gene 7076)",inactive
same,outcome,[1],inactive
same,outcome,[2],inactive
same,outcome,[3],inactive
same,outcome,[4],inactive
same,outcome,[5],inactive
same,AC50,[6],45.8 µM (active)
same,outcome,[7],inactive
same,AC50,[8],67.3 µM (active)
COc1cccc(-c2ccc(/C=C\CN3CCCCCC3)cc2Cl)c1,outcome,"TIMP1, TIMP1 (gene 7076)",inactive
same,outcome,[1],inactive
same,outcome,[2],inactive
same,outcome,[3],inactive
same,AC50,[4],83.4 µM (active)
same,AC50,[5],80.4 µM (active)
same,outcome,[6],inactive
same,AC50,[7],68.8 µM (active)
same,AC50,[8],57.8 µM (active)
O=C(O)c1cccc(N(Cc2cccnc2)c2ccc(OC(F)F)c(OC(F)F)c2)c1,outcome,"TIMP1, TIMP1 (gene 7076)",inactive
same,outcome,[2],inactive
same,outcome,[3],inactive
same,AC50,[4],25 µM (active)
same,outcome,[5],inactive
same,outcome,[6],inactive
same,outcome,[7],inactive
same,outcome,[9],inactive
same,outcome,[8],inactive
CC1=CC(=O)CC(C)(C)C1,outcome,"TIMP1, TIMP1 (gene 7076)",inactive
same,outcome,[1],inactive
same,outcome,[2],inactive
same,outcome,[3],inactive
same,outcome,[4],inactive
same,outcome,[5],inactive
same,outcome,[6],inactive
same,outcome,[7],inactive
same,outcome,[8],inactive
CCc1cc(SCc2sc(-c3ccc(C(F)(F)F)cc3)nc2CN2CCN(c3ccc(OC)cc3)CC2)ccc1OCC(=O)O,AC50,"TIMP1, TIMP1 (gene 7076)",94 µM (active)
same,AC50,[1],5 µM (active)
same,outcome,[2],inactive
same,AC50,[3],7.74 µM (active)
same,AC50,[4],7.28 µM (active)
same,AC50,[5],7.77 µM (active)
same,AC50,[6],94 µM (active)
same,AC50,[7],16.2 µM (active)
same,AC50,[8],7.48 µM (active)
